A3G deaminase: APOBEC3G (human) deaminase inhibition. Q9HC16. recombinant A3G, ssDNA deamination FAM/TAMRA fluorescence. inhibition, % at 20 µM. actives 0.28% (n = 330,000). AID 493012;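 active = inhibition of at least 40% at 20 µM, with no more than 30% in the related APOBEC3A deaminase screen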;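 also: plate controls were DMSO wells with A3G for no effect and wells lacking A3G enzyme for full effect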
ADAM17 inh: inhibits human ADAM17. recombinant ADAM17, EDANS/DABCYL FRET peptide cleavage. actives 0.83% (n = 370,000). inhibition, % at 6.95 µM. AID 720648;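 active = inhibition above the mean of compounds lying between control limits plus 3 SD, set per campaign, cut at about 8.5% in these data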;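 also: 0% = DMSO-only wells as the low control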
ADAM10 inh: inhibitors of human ADAM10. O14672. recombinant ADAM10, EDANS/DABCYL FRET peptide cleavage, 3 h. inhibition, % at 7 µM. actives 0.62% (n = 370,000);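 active = inhibition above a per-campaign cutoff equal to the mean of compounds falling between control-based bounds plus 3 SD, cut at about 20% in these data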;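 also: 0% = DMSO wells while the 100% control is not disclosed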
NRP1-CendR mod: NRP-1/CendR interaction modulation. O14786. FAM-RPARPAR peptide binding to NRP-1, fluorescence polarization. inhibition, % at 25 µM. actives 0.85% (n = 360,000). AID 602438;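 active = inhibition or corrected inhibition above about 18%, plus a signal ratio from 0.5 to 1.5, limit read from the data, passing the limit was not always enough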
Target sequence (O14786 whole entry, looked up): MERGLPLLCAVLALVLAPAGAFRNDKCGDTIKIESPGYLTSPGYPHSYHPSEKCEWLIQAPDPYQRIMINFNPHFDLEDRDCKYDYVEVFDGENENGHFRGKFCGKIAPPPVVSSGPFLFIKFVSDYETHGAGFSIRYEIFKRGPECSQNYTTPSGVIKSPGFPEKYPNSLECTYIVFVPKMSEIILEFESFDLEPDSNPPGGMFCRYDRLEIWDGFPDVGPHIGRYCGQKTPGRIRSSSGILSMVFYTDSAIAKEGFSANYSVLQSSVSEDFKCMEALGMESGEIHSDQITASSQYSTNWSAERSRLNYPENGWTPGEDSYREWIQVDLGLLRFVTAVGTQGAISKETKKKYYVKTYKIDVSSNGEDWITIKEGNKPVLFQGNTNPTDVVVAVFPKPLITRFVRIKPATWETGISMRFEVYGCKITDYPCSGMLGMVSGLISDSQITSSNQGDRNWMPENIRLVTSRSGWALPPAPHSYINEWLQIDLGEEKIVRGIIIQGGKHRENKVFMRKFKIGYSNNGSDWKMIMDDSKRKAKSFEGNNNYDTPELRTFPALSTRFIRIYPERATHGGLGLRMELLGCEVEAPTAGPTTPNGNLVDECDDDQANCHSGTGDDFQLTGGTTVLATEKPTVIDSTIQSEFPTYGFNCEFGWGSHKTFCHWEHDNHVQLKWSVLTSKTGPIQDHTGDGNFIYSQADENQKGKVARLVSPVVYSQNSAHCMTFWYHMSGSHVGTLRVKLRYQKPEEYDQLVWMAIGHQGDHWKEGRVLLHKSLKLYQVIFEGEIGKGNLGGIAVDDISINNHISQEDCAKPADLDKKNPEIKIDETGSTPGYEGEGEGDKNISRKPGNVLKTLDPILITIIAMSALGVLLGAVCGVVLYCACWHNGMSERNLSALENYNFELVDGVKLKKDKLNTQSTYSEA
APOBEC3A inh: human APOBEC3A DNA deaminase inhibition; recombinant A3A, FAM/TAMRA ssDNA deamination fluorescence; inhibition, % at 20 µM; actives 0.41% (n = 330,000);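 active = at least 40% inhibition at 20 µM here, with at most 30% in a related deaminase screen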;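 also: plate controls were A3A with DMSO for no effect and wells lacking A3A enzyme for full effect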
ADAM10 counter: counter-screen for ADAM17 exosite inhibitors: inhibitors of human ADAM10; shares compounds with ADAM17 inh; recombinant ADAM10, EDANS/DABCYL FRET peptide cleavage, 3 h; inhibition, % at 6.95 µM; actives 47% (n = 2,900); AID 743256;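 active = mean inhibition over the triplicate runs exceeds the activity threshold set in the earlier primary screen, cut at about 20% in these data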;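 also: 0% = DMSO wells and 100% = marimastat wells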
ADAM17 confirm: human ADAM17 inhibition, confirmation; recombinant ADAM17, EDANS/DABCYL QFRET peptide cleavage; actives 65% (n = 2,900); shares compounds with ADAM17 inh; inhibition, % at 6.95 µM;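 active = mean inhibition across replicates above the hit cutoff set in the primary screen, cut at about 8.5% in these data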;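 also: 0% = DMSO wells and 100% = marimastat wells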
* = called active by the depositor; . = not tested or not shown. Shown are actives, neighbours in structure and some others; about 2.4% of the full set was active somewhere.

SMILES | A3G deaminase | ADAM17 inh | ADAM10 inh | NRP1-CendR mod | APOBEC3A inh | ADAM10 counter | ADAM17 confirm
NNC(=O)CNC(=O)Nc1n[nH]c(=S)s1 | . | -10.6 | -36.6 | -4.0 | . | . | .
C[C@H](CO)N1C[C@H](C)[C@@H](CN(C)C(=O)Nc2ccc(C(F)(F)F)cc2)Oc2c(NC(=O)Nc3ccc4c(c3)OCO4)cccc2C1=O | -5.9 | 2.1 | 11.6 | -3.3 | 2.1 | . | .
COC(=O)[C@H](CC(C)C)N1Cc2nnn(Cc3ccc(C)cc3)c2-c2cc(F)ccc2S1(=O)=O | . | 10.3* | 14.4 | . | . | 18.2 | 14.1*
O=C(c1cc(F)c(F)c(F)c1F)N1CCN(C(=O)C2CCCO2)CC1 (centres undefined) | -5.5 | 8.7* | -4.0 | 1.9 | -1.3 | -8.4 | -0.3
c1ccc(-c2nc(NCc3ccco3)c3oc4ccccc4c3n2)cc1 | -4.0 | 9.0* | 3.8 | 5.7 | -2.1 | 29.3* | 19.2*
O=S(=O)(NCCc1csc(-c2ccc(C(F)(F)F)cc2)n1)c1ccc2c(c1)OCCO2 | -2.7 | 9.3* | -2.8 | 5.5 | -2.7 | 7.5 | 10.4*
O=C(COC(=O)/C=C/c1ccc(OC(F)F)cc1)Nc1cccc(S(=O)(=O)N2CCCC2)c1 | -5.9 | 3.6 | 9.6 | -8.7 | 3.1 | . | .
CSc1ncccc1C(=O)OCC(=O)Nc1ccc(S(=O)(=O)N2CCCC2)cc1 | 5.5 | 9.5* | 8.9 | -14.0 | 2.4 | 0.6 | 5.5
COC(=O)c1cc(=O)cc(C(=O)OC)o1 | -6.9 | 8.7* | 9.0 | -3.3 | -2.5 | -11.4 | -1.1
O=[N+]([O-])c1ccc(C(O)CN2CCN(c3ccccc3)CC2)cc1 (centres undefined) | -3.5 | -1.1 | -4.9 | 15.7 | 0.0 | . | .
O=S1(=O)CCN2C(c3ccc4c(c3)CCCC4)=CSC2=N1 | -6.5 | 8.7* | 7.9 | 6.3 | -2.8 | 23.5* | 11.6*
Cc1cccc(C)c1OCc1n[nH]c(=S)n1-c1ccccc1 | 7.8 | -1.4 | 0.6 | 13.1 | -1.3 | . | .
O=C(CSc1nnc(Cc2ccccc2)n1-c1cccc(Cl)c1)NNC(=O)Cc1ccccc1 | -1.3 | 15.0* | 16.5 | -3.3 | -0.1 | 10.3 | 4.8
O=C(N/N=C/c1ccc[nH]1)c1cc(-c2ccc(Cl)cc2)nc2ccccc12 | -6.7 | 9.6* | 16.2 | -11.9 | 0.4 | 21.6* | 15.3*
COC(=O)C1=C(C)N(C)C(=NCC2CC2)NC1c1cccc(C(F)(F)F)c1 (centres undefined) | . | -1.7 | -8.4 | . | . | . | .
CCOc1cc(/C=N/Nc2cccc(C(=O)O)c2)ccc1OC(=O)c1ccccc1 | -1.7 | -0.4 | 2.9 | -2.0 | 2.0 | . | .
CCN(C(=O)C1CCN(c2ncccn2)CC1)c1ccccc1 | . | -7.2 | -26.9 | . | . | . | .
CC(=O)c1cc(-c2ccc3nonc3c2)c(=O)n2c1CCC2 | . | 3.8 | -5.5 | . | . | . | .
CCCC[C@H]1C2CC(OC(=O)Nc3ccc(Cl)cc3)C(C2)[C@H]2CCCCN21 (some centres undefined) | . | -3.3 | -6.4 | . | . | . | .
COc1ccc(C(=O)NCCN2CCN(C(=O)c3ccc(OC)c(OC)c3)CC2)cc1OC | -13.3 | -0.5 | -5.9 | 0.8 | -2.2 | . | .
CCCCC(CC)COC1(c2ccccc2)OC(=O)c2ccccc21 (centres undefined) | 1.0 | 10.0* | 2.7 | 0.8 | 1.3 | -1.0 | -0.3
CCOC(=O)c1cnc2ccc(OCC)cc2c1N(C)Cc1ccccc1 | -2.8 | 9.4* | 6.5 | -13.1 | -5.6 | 24.2* | 15.0*
COC(=O)CSc1nnc(SCc2ccc(Cl)cc2)s1 | -5.4 | -5.0 | -2.0 | -5.3 | -4.4 | . | .
Fc1cccc(Cn2ccc3ccc(-c4ccc5ccn(Cc6cccc(F)c6)c5c4)cc32)c1 | . | -5.7 | -14.5 | . | . | . | .
C=CCc1c(C)nc(-c2ccccc2)nc1Nc1ccccc1O | -3.1 | 10.1* | 15.4 | -53.3 | -0.5 | 29.1* | 16.9*
CC1(c2nnc(-c3cccc(Cl)c3)o2)CC(c2ccc(Cl)cc2)=NO1 (centres undefined) | 1.4 | 0.2 | 4.8 | 8.6 | 2.3 | . | .
